Laboratory results published in PubChem BioAssay AID1745845 (National Center for Advancing Translational Sciences (NCATS), 2022).
Several values for one entry are separate records, joined by “and”; a condition that tells them apart may be missing. Identical values can stand only once. About 2,600 (0.72%) of roughly 360,000 compounds were called active. Not shown: some 5% with an inconclusive outcome. Calls follow the shape of the dose curve; as a rule, active = well fitted inhibition curve with a large enough effect; inconclusive = small, poorly fitted or top-dose-only effect; inactive = no such curve, though single readings can be large or run the other way. For the sample, actives were picked, then their nearest neighbours and some compounds at random.

Assay: Primary qHTS for Inhibitors of ATXN expression; also: nearly all actives have a fitted effect of over 55% in size
Settings: HEK-293 ATXN2-luciferase reporter, luminescence, 24 h; series mostly up to 57 µM
Excerpt: University of Utah School of Medicine, Salt Lake City, Utah
Spinocerebellar ataxia type 2 (SCA2) is a multisystem neurodegenerative disease caused by a dominantly acting mutation leading to expansion of a polyQ domain in the ataxin-2 protein (ATXN2). SCA2 patients develop progressive ataxia and later lose function in other neuronal systems. Prominent parkinsonian signs develop in some patients. Like many neurodegenerative disorders, no symptomatic or disease-modifying treatments are known.
The primary objective of the proposed research is to identify compounds inhibiting ATXN2 expression and to test them for efficacy in SCA2 mouse models. We have developed a cell-based assay paired with an in vivo mouse model using identical luciferase expression constructs. This approach takes advantage of an ATXN2-luciferase transgene, with the luciferase gene flanked by the upstream and downstream portions of the ATXN2 gene. Here we describe a 5-7 dose quantitative high thoroughput screen (qHTS) for compounds lowering ATXN2 expression. We screened the NIH Molecular Libraries Small Molecule Repository (MLSMR) and NCGC's mechanistically annotated (MIPE) and drug repurposing (NPC) collections of compounds for lowering expression of an ATXN2-luciferase reporter in HEK-293 cells. The assay is a multiplexed cell viability assay to ensure target reduction in the absence of cytotoxicity. Secondary qHTS assays included a CMV-luciferase reporter expressed in HEK-293 cells as well as a biochemical assay using recombinant luciferase to detect inhibitors of the reporter enzyme. Compounds that inhibit ATXN2 expression but is not cytotoxic were selected for confirmatory and secondary screens.
PROTOCOL TABLE (as described by Inglese J, Shamu CE and Guy RK. 2007)
SEQUENCE No. (e.g., 1, 2, 3, etc.); […] (e.g., Cells, Incubation, Reagent, etc.); VALUE; DESCRIPTION.
1; Cells; 4 uL; white, solid bottom, 1536-well Greiner assay plate.
2; Incubation; 2 hr; 37 degree C in 5% humidified CO2.
3; Compounds; 23 nL; Kalypsis pintool (Wako USA) equipped with a 1536-well pin head.
4; Incubation; 24 hr; 37 degree C in 5% humidified CO2.
5; Reagent; 1 uL; Gly-Phe-7-Amino-4-trifluoromethylcoumarin.
6; Incubation; 30 min; 37 degree C in 5% humidified CO2.
7; Detection; Fluorescence; ViewLux plate reader (PerkinElmer).
8; Reagent; 3 uL; SteadyGlo luciferase solution (Promega).
9; Incubation; 5 min; room temperature.
10; Detection; Luminescence; ViewLux plate reader (PerkinElmer).
NOTES (numbers refer to Sequence numbers above)
1. S2 cells expressing ATXN2-luciferase reporter were suspended in phenol-red free DMEM and dispensed in assay plates using a Multidrop Combi dispenser (Thermo Fisher Scientific).
2. Assay plates were incubated. Evaporation was prevented by covering assay plates with metal lids containing holes to allow gas diffusion.
3. Compounds were added in a dose response manner with the final concentrations of 57, 11.4, 2.28, 0.46, 0.091, 0.018, 0.0037 uM. Vehicle-only plates, with DMSO being pin-transferred to columns 5-48, were inserted uniformly at the beginning and the end of each library to monitor and record any shifts in assay performance.
5. 125 uM Gly-Phe-7-Amino-4-trifluoromethylcoumarin (MP Biomedicals) working concentration was used at a final concentration of 25 uM.
7. To assess cell viability; the assay plates were read using the ViewLux high-throughput CCD imager (PerkinElmer), wherein single end-point fluorescence measurement was acquired (excitation 405/10; emission 540/25 nm).
8. Detection reagent SteadyGlo Luciferase (Promega) was added to the assay plate.
10. Luminescence is then measured on the ViewLux imager equipped with a clear emission filter using a 2 sec exposure. All screening operations were performed on a fully integrated robotic system (Kalypsys) containing one RX-130 and two RX-90 anthropomorphic robotic arms (Staubli).
[…]
% is scaled to controls: 0 for no effect and ±100 for the full control effect; potency is read from the fitted curve at half-maximal effect.

Potency, active:
O=C(CCl)N(Cc1cccc([N+](=O)[O-])c1)c1cccc(Cl)c1 2.38 µM
Cc1ccc(C(=O)Nc2cccc(C(F)(F)F)c2)cc1Nc1nc(-c2cccnc2)nc2c1cnn2C 24.3 µM
O=C(NC(Nc1nc2ccc([N+](=O)[O-])cc2s1)(C(F)(F)F)C(F)(F)F)c1ccccc1 0.891 µM
COCOCCn1cc(CN2CCS(=O)(=O)N(Cc3ccc(-c4ccc(OC)cc4)cc3)C(CC(C)C)C2=O)nn1 (centres undefined) 28.2 µM
NC(N)=N/N=C/c1ccc(OCc2ccc(Cl)cc2Cl)cc1 22.4 µM
CCC1CCCCN1CCCNC(=O)c1cc2c(Cl)nc3ccccc3c2s1 (centres undefined) 22.4 µM and 31.6 µM
Cc1ccc2[nH]c(=O)c(CN(CCCN(C)C)C(=O)Nc3cccc(Cl)c3)cc2c1 15.8 µM
CCOC(=O)/C(=C\c1ccc([N+](=O)[O-])cc1)C(=O)c1cc(C(C)=O)c(Nc2ccccc2)s1 8.91 µM
C/C(=N\NC(=O)Cc1ccc(Cl)cc1)c1ccccn1 3.16 µM
CCOC(=O)C1=C(c2ccc(OC)cc2)C(=O)c2ccccc2C1=O 5.01 µM
COc1ccc(C2CC(c3ccccc3)=NN2C(=O)c2ccc(Cl)c([N+](=O)[O-])c2)cc1 (centres undefined) 28.2 µM
CC1CC(C)(C)n2c(O)c(N=NC(N)=S)c3cccc1c32 (centres undefined) 28.2 µM
c1ccc2c(c1)C(=NC1CCCCC1)NC2=NC1CCCCC1 28.2 µM
Cc1ccc(C(NC(=O)C2CCN(CCOc3ccc(Cl)cc3Cl)CC2)c2ccccn2)cc1 (centres undefined) 28.2 µM
CN1CC[C@H](c2c(O)cc(O)c3c(=O)cc(-c4ccccc4Cl)oc23)[C@H](O)C1 31.6 µM
CC(C)(C)c1ccc(Oc2ccc(N)cc2)cc1 2.82 µM
COC(=O)c1sc(NC(=O)c2ccc(OC)cc2OC)nc1C 2.24 µM
O=C(/C=C/Sc1ncn[nH]1)c1ccc(Cl)cc1 25.1 µM
CCc1nc2c(OCc3ccc(Cl)cc3Cl)cccn2c1N(C)C(=O)C(C)C 28.2 µM

Potency, inactive:
CN(c1ccccc1)S(=O)(=O)c1ccc(Cl)c(C(=O)NCCc2c[nH]c3ccccc23)c1
COc1ccc(-c2nc(Cn3c(=O)cc(C)c4c(C)nn(-c5ccccc5)c43)c(C)o2)c(OC)c1
CCc1ccc(OC2(C)CCN(CCOc3ccc(C)cc3)C2)cc1 (centres undefined)
O=c1c2ccccc2ncn1/N=C/c1ccccc1
CCOc1cc2[nH]c(=O)n(Cc3ccc(C(=O)NCCN(CC)CC)cc3)c(=O)c2cc1OCC
COc1cc(C=CC(=O)O)ccc1O
COc1ccccc1CNC(=O)C(=O)NCC(c1cccs1)S(=O)(=O)c1cccs1 (centres undefined)
CC(C(C)N1CC(=O)NC(=O)C1)N1CC(=O)NC(=O)C1 (centres undefined)
CCC(=O)Nc1c(C(=O)N2CCN(c3ccc(F)cc3)CC2)oc2ccccc12
CCC1CCCCN1Cc1c(O)ccc2c(=O)c(Oc3ccccc3Cl)c(C(F)(F)F)oc12 (centres undefined)
Cc1cc(C)cc(Nc2ncnc3onc(-c4ccc(F)cc4)c23)c1
COc1ccc(C(O)c2nc(-c3ccc(OC)nc3)cs2)cc1 (centres undefined)
Cc1cc(C)n(-c2nnc(N3CCN(c4ccccc4)CC3)nn2)n1
CC(C)Cn1c(C2CC(=O)N(c3ccccc3Cl)C2)nc2ccccc21 (centres undefined)
CCc1ccc(NC(=O)c2sc3nc4c(cc3c2N)CN(CC)CC4)cc1
CC(=O)c1cccc(-c2cnc3c(NC=O)cc(-c4ccc(N(C)C)cc4)cn23)c1
CCCn1ccc2c(OCC(=O)NCc3ccc(F)cc3)cccc2c1=O
Cc1ccc(S(=O)(=O)c2nnn3c2nc(N2CCN(c4ccccc4F)CC2)c2cc(Cl)ccc23)cc1C
O=C(CSc1nc2c(c(=O)[nH]1)CN(Cc1ccc3c(c1)OCO3)CC2)Nc1cc(F)ccc1F
COC1C(CO)OC(n2cnc3c(=S)nc(N)[nH]c32)C1O (centres undefined)
CC(OC(=O)c1ccc(Cl)cc1O)C(=O)NCCC1=CCCCC1 (centres undefined)
CCOc1ccc(CNCCSc2nnnn2C)cc1
CCc1nc2ccc(C(=O)N(C)CCN(C)C)cn2c1N(CC)CCOC
CCCCOCCOC(=O)c1cccnc1
CC(=O)c1ccc(-c2cnc3c(NC=O)cc(-c4cccc(NS(C)(=O)=O)c4)cn23)cc1
CC(C)C[C@H]1CNC(=O)C(=O)N1C[C@H]1CCCN1C[C@H](Cc1ccc(O)cc1)N1C[C@H](CC(C)C)N(CC2CCCCCC2)C(=O)C1=O
CCN(CC)CCNC(=O)c1cc(S(C)(=O)=O)ccc1OC
COc1cccc(N2CCN(S(=O)(=O)c3ccc4c(c3)CCCN4C(C)=O)CC2)c1
COc1ccc(OC)c(-c2nc(C(N)=O)c3c(n2)n(-c2ccc4c(c2)OCO4)c(=O)n3C)c1
COc1ccccc1NC(=O)C1=C(C)Nc2nc(SCC(=O)c3ccc(C)cc3)nn2C1c1ccccc1C (centres undefined)
COc1cc(OC)c(NC(=O)c2cnc(N3CCCC3)nc2C)cc1Cl
Clc1cccc(-n2ncc3c(NCCc4ccccc4)ncnc32)c1
COc1cccc(NC(=O)c2csnn2)c1
O=C(Nc1ccc2oc(-c3ccc(O)c(Br)c3)nc2c1)c1cc2ccccc2o1
Cc1ccc(NC(=O)c2cccc(S(=O)(=O)N3CCCc4ccccc43)c2)nc1
Cc1cc(-n2nc(C)cc2C)n2ncc(-c3ccccc3)c2n1
COc1ccc(Cl)cc1N(C)C(=O)c1cc2c(=O)oc3ccc(C)cc3c2s1
COc1ccc(NC(=O)C2CCCN(S(=O)(=O)c3c(C)[nH]c(=O)[nH]c3=O)C2)c(OC)c1 (centres undefined)
O=C(N/N=C\c1ccc(Br)cc1)c1ccc(Cn2cccn2)o1
O=C(NC1CCCC1)C1c2ccccc2OCC(=O)N1CC(F)(F)F (centres undefined)
COc1ccc(C(C#N)=C2C=CC(=NO)c3ccccc32)cc1
CC(C)(c1ccccc1)c1ccc(OCCN2CCCC2)cc1
CC(C)c1ccc(NC(=O)c2ccc(Cn3nc(N4CCN(c5ccccc5)CC4)ccc3=O)o2)cc1
COc1ccc(-c2nnc(SCC(=O)Nc3ccccc3C)o2)cc1OC
Cc1ccc(SCC(=O)Nc2ccc3oc(-c4ccccc4C)nc3c2)cc1
Cc1ccc(C)c(N2CCN(C(=O)CCCn3c(=O)c4cccn4c4cccnc43)CC2)c1
CO[C@H]1O[C@@H]2O[C@@]3(C)CC[C@@H]4[C@@H](C)CC[C@@H]([C@H]1C)[C@@]24OO3
O=C(NCCCn1ccnc1)c1ccccc1F
CSc1ncnc2c1ncn2CCCNCc1ccco1
CC(C)(C)OC(=O)N1CCC(c2c(C(=O)N3CCc4ccccc4C3)cnn2-c2ccc(F)cc2)CC1
CCCOc1cccc(C(=O)Nc2cccc(NC(=O)c3ccc(C(C)(C)C)cc3)c2)c1
CCCCCCCc1ccc(CCc2cccc(O)c2C(=O)O)cc1
COc1ccccc1-n1nnnc1SCC(=O)NC(=O)Cc1ccccc1
Cc1cc(Nc2cccc(C(F)(F)F)c2)nc2ccc(NC(=O)c3ccc(=O)[nH]c3)cc12
Cc1ccc(-c2nc(S(=O)(=O)c3ccc(C)cc3)c(N3CCCCCC3)o2)cc1
Cc1ccc(Cl)cc1NC(=O)CN1CCN(S(=O)(=O)N2CCOCC2)CC1
CSc1ncnc2c1ncn2CCCNCC1CCCCC1
COc1cccc(CNC(=O)C2CCC(CNS(=O)(=O)c3cccs3)CC2)c1 (centres undefined)
COc1cccc(CNCCSc2nnnn2C)c1OCc1ccccc1Cl
COc1ccccc1OCCCn1c(-c2ccc(Cl)cc2)nc2ccccc2c1=O
COC(=O)[C@@]1(Sc2ccc(C)cc2)CC(=O)N(c2cccc(SC)c2)[C@@H]1c1ccccc1
Fc1ccc(-n2ncc3c(Nc4ccc(Oc5ccccc5)cc4)ncnc32)cc1
CCOC(=O)c1ccc(NC(=O)CC2C(=O)N(c3ccccc3)C(=O)N2Cc2cccs2)cc1 (centres undefined)
CCOC(=O)c1cccc(NC(=O)c2cc(CN3CCCC3)on2)c1
O=C1CC(c2nnc(Cc3ccc(Cl)cc3)o2)CN1c1ccccc1 (centres undefined)
CS(=O)(=O)N1CCN(C(=O)c2cc3ccccc3oc2=O)CC1
COc1cccc(C(=O)NCC(=O)OCc2cc(=O)n3ccsc3n2)c1
Cc1cc(Cl)ccc1-c1nc(NCCN(C)C)nc2ccsc12
Cc1cccc(Nc2nc(C)nc(N)c2S(=O)(=O)c2ccccc2)c1
CCOc1ccc(Nc2oc(/C=C/c3ccc(F)cc3)nc2C#N)cc1
COc1ccc(Cn2ccc3nc(C)c(C(=O)Nc4ccc(C)c(F)c4)cc3c2=O)cc1
COc1ccc(-c2cc(NC=O)c3ncc(-c4ccccc4)n3c2)cc1OC
CN(C)CCN(C(=O)C1CCCCC1)c1nc2cc3c(cc2s1)OCO3
COc1ccc(NC(=O)C(=O)NCc2ccco2)cc1
Cc1ccc(CN2CCCn3nc(C(=O)NCc4ccccc4Cl)cc3C2=O)cc1
Cc1cn(C)c(CC(=O)NCc2ccc(Cl)cc2)c1C(=O)O
COc1cccc(NC(=O)c2ccc3nc(CCc4ccccc4)oc3c2)c1
CCN(CC)c1ccc(C2C(C(N)=O)=C(C)Nc3nc(SCc4ccccc4)nn32)cc1 (centres undefined)
Cc1nn(Cc2ccccc2Cl)c(C)c1NC(=O)Cn1nc([N+](=O)[O-])c(Cl)c1C

Activity change, negative = inhibition, inactive:
O=C(CCC(=O)Nc1ccccc1)N/N=C/c1ccccc1F 10.2% [at 11.3 µM]
